esBAF inh: Bmi1 luciferase reporter increase in mESCs, primary screen, esBAF inhibitor project, mouse ES cells, Bmi1 luciferase knock-in, single point; 24 h; 100% = twice the neutral-well signal; reporter increase, % at 12.5 µM; 350,000 compounds, 2% hits; AID 602393, 2012; in the data active = activation above about 40%;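 note: 0% = median of the plate's neutral control wells and 100% = double that signal; a rise in the Bmi1 reporter signal indicates esBAF inhibition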
SMARCA2 act: SMARCA2 (BRM) function activators, primary screen, cell-based, luminescence, high throughput | 370,000 compounds, 1% hits | activation, % at 9.1 µM | MG213 cells, MMTV-luciferase reporter, dexamethasone, overnight; in the data active = activation above about 7.8%;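 note: 0% = vehicle wells and 100% = reference activator wells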
Jurkat NFkB inh: inhibitors of induced NF-kB luciferase reporter, primary screen, TCR NF-kB activation inhibitor project, cell-based, luminescence, uHTS; Jurkat, PMA/ionomycin-induced NF-kB luciferase reporter; inhibition, % at 4 µM; 330,000 compounds, 0.53% hits; AID 435003, 2010; in the data active = inhibition above about 50%
697 NFkB inh: inhibitors of PMA/ionomycin-induced NF-kB reporter, 697 cells, primary screen, B-cell NF-kB inhibitor project, cell-based, luminescence, uHTS. inhibition, % at 4 µM. 330,000 compounds, 0.33% hits. 697 B-cell NF-kB luciferase reporter, 16 h. AID 435022, 2010; in the data active = inhibition above about 35%
Gli-Sufu block: Gli-Sufu pathway antagonists, primary screen, luciferase luminescence, Sufu-KO-LIGHT cells, uHTS; Sufu-KO-LIGHT fibroblasts, Gli luciferase reporter luminescence; inhibition, % at 5 µM; 340,000 compounds, 0.74% hits;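 active = inhibition above about 55%, limit read from the data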;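 note: 0% = DMSO-treated cells and 100% = wells with medium but no cells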
The depositor's hits bear a star. Compounds with a hit are over-represented: about 3.3% of the library has one in this group of screens.

Screening CC(C)Cc1ccc(-c2cc3nc(NCCc4ccc(S(N)(=O)=O)cc4)ccn3n2)cc1 returned esBAF inh 91.6* and SMARCA2 act 2.0.
`O=C(COc1ccc(F)cc1)N1CCCc2ccccc21` gave esBAF inh 5.9, SMARCA2 act -1.4, Jurkat NFkB inh -3.0, 697 NFkB inh -3.1 and Gli-Sufu block -6.3.
CC1Cc2nc(SCC(=O)Nc3ccc4c(c3)OCO4)n(Cc3ccccc3)c(=O)c2S1 (stereo not drawn) was read as esBAF inh 63.9*, SMARCA2 act 6.2, Jurkat NFkB inh -58.7, 697 NFkB inh -108.2 and Gli-Sufu block -44.2.
CC(C)NC(=O)Nc1cccc2c1O[C@H](CN(C)S(=O)(=O)c1cccs1)[C@@H](C)CN([C@@H](C)CO)C2=O was read as esBAF inh 1.1.
For CN(C)C(=O)c1ccc(COc2ccccc2Br)o1 the results were esBAF inh 62.1*, SMARCA2 act 0.2, Jurkat NFkB inh -49.1, 697 NFkB inh -63.9 and Gli-Sufu block 5.9.
Screening CCNC(=O)C[C@H]1CC[C@@H]2[C@H](COC[C@H](O)CN2C(=O)Nc2ccc3c(c2)OCO3)O1 returned esBAF inh 45.0*.
`O=C(NC(C(=O)N/N=C/c1ccccn1)c1n[nH]c(=O)c2ccccc12)c1ccccc1` (stereo not drawn) gave esBAF inh -2.7, SMARCA2 act 7.9*, Jurkat NFkB inh 3.2, 697 NFkB inh 18.5 and Gli-Sufu block 3.4.
`COC(=O)CCCCCCCCCC[N+]1(C)CCCCC1` gave esBAF inh -1.1, SMARCA2 act -4.0, Jurkat NFkB inh 1.9, 697 NFkB inh -0.2 and Gli-Sufu block 1.9.
Screening O=C(NC(=S)Nc1ccc(N2CCOCC2)cc1)c1cccc(Cl)c1 returned SMARCA2 act -0.9, Jurkat NFkB inh -24.6, 697 NFkB inh -12.7 and Gli-Sufu block -20.4.
Screening O=C(Nc1ccc2c(c1)OCO2)c1cc(-c2ccc(O)cc2)on1 returned esBAF inh 46.4*, SMARCA2 act 4.9, Jurkat NFkB inh -16.2, 697 NFkB inh -17.7 and Gli-Sufu block -15.3.
CN1/C(=C\C(=O)c2cccc(S(=O)(=O)N3CCCCC3)c2)C(C)(C)c2ccccc21 was read as SMARCA2 act 1.6, Jurkat NFkB inh -1.8, 697 NFkB inh 2.8 and Gli-Sufu block 4.6.
COCC(=O)Nc1ccc2c(c1)OC[C@H](C)N(C(=O)c1ccccc1F)C[C@@H](C)[C@@H](OC)CN(C)C2=O was read as esBAF inh -2.7.
CCC(=O)Nc1ccc2c(c1)C(=O)N(C)[C@H]1CC[C@H](CC(=O)NCc3ccc(OC)cc3)O[C@@H]1CO2 was read as esBAF inh -7.3.
CN=C1S/C(=C\c2ccc(N3CCOCC3)c(F)c2)C(=O)N1C was read as esBAF inh 70.8*, SMARCA2 act 3.8, Jurkat NFkB inh -6.7, 697 NFkB inh -37.5 and Gli-Sufu block -8.2.
CCCCN(Cc1ccccc1)c1ncnc2nc[nH]c12 was read as esBAF inh 67.4*, Jurkat NFkB inh -20.0, 697 NFkB inh -73.1 and Gli-Sufu block -63.3.
`CO[C@H]1CC[C@H]2CCN(C)C(=O)[C@@H](C)CN(C)C(=O)c3cc(C#N)ccc3OC[C@H]1O2` gave esBAF inh -2.5.
CO[C@@H]1CN(C)C(=O)c2ccc(NS(=O)(=O)CC(F)(F)F)cc2OC[C@H](C)N(C)C[C@@H]1C was read as esBAF inh 0.3.
`Cc1cc(C(=O)COC(=O)c2cccc(S(=O)(=O)N(C)C)c2)c(C)n1CC1CCCO1` (stereo not drawn) gave SMARCA2 act 5.7, Jurkat NFkB inh -13.0, 697 NFkB inh -18.9 and Gli-Sufu block 22.7.
`O=C(N/N=C/c1ccc[nH]1)c1cc2ccccc2cc1O` gave esBAF inh 52.8*, SMARCA2 act -0.3, Jurkat NFkB inh -5.2, 697 NFkB inh 2.9 and Gli-Sufu block -20.4.
Screening O=C(Nc1cccnc1)c1cc(-c2ccc3c(c2)OCO3)on1 returned esBAF inh 68.7*, SMARCA2 act 5.6, Jurkat NFkB inh -75.0, 697 NFkB inh 16.3 and Gli-Sufu block -45.7.
Screening Cc1ccc(-c2nc3ccccc3[nH]2)s1 returned SMARCA2 act 5.1, Jurkat NFkB inh -136.3, 697 NFkB inh -113.7 and Gli-Sufu block 7.8.
O=c1cc(-c2ccccc2Cl)oc2cc(O)cc(O)c12 was read as esBAF inh 57.5*, SMARCA2 act 3.9, Jurkat NFkB inh -11.6, 697 NFkB inh -26.2 and Gli-Sufu block -14.1.
C[C@H](CO)N1C[C@H](C)[C@@H](CN(C)C(=O)Nc2ccc(F)cc2)Oc2ncc(Br)cc2C1=O was read as esBAF inh 2.7.
CCOC(=O)C1=C(CSc2nc(-c3ccccc3)ccc2C#N)OC(N)=C(C#N)C1c1ccc(OC)cc1 (stereo not drawn) was read as esBAF inh 54.5*, SMARCA2 act 3.4, Jurkat NFkB inh -61.5, 697 NFkB inh -80.9 and Gli-Sufu block -0.7.
Screening O=C(COc1ccc([N+](=O)[O-])cc1Cl)N1CCc2ccccc21 returned esBAF inh 66.0*, SMARCA2 act 5.1, Jurkat NFkB inh 2.9, 697 NFkB inh -105.0 and Gli-Sufu block -6.4.
For O=C(/C=C/c1ccco1)Nc1nc(-c2ccc(F)c(F)c2)cs1 the results were Jurkat NFkB inh -6.5, 697 NFkB inh -96.1 and Gli-Sufu block 57.9*.
`Cc1ccc(NC(=O)N(C2=NCC(C)S2)c2ccccc2)cc1` (stereo not drawn) gave esBAF inh 43.3*, SMARCA2 act 1.0, Jurkat NFkB inh -23.6, 697 NFkB inh -20.5 and Gli-Sufu block -7.2.
For COC(=O)C[C@H]1C=C[C@@H](NC(=O)c2ccccc2)[C@@H](CO)O1 the results were esBAF inh -8.7.
Screening C[C@H](CO)N1C[C@H](C)[C@@H](CN(C)CC2CC2)Oc2ccc(NS(=O)(=O)c3cn(C)cn3)cc2C1=O returned esBAF inh -4.0.
`CN(C)CC(=O)Nc1ccc2c(c1)[C@@H]1C[C@@H](CC(=O)NCc3ccccc3)O[C@H](CO)[C@@H]1O2` gave esBAF inh 3.2.
For CC(=O)c1ccc2c(c1)N(Cc1ccccc1Cl)C(=O)C(C)S2 (stereo not drawn) the results were esBAF inh 3.2 and SMARCA2 act -10.5.
Screening C[C@@H]1CCCCO[C@@H](CN(C)CC2CCCCC2)[C@H](C)CN([C@@H](C)CO)C(=O)c2cc(NC(=O)C3CCCCC3)ccc2O1 returned esBAF inh 1.8.

Compound activity as filed in PubChem.
